Rows were chosen to be rich in hits. Some 4% of all compounds tested hit in one or more screens of this group.
Mtb betalactam: beta-lactam sensitization of Mtb H37Rv, H37Rv | M. tuberculosis H37Rv growth with meropenem, percent inhibition | inhibition, % at 25 µM | 330,000 compounds, 0.27% hits | AID 434955, 2010; call rule not given here;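 note: growth measured after seven days incubation then overnight dye step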
Rv3671c protease: Rv3671c serine protease inhibitors, primary screen, biochemical, fluorescence polarization, M. tuberculosis H37Rv | AID 2606, 2010 | 320,000 compounds, 0.048% hits | P9WHR9 | inhibition, % at 5.96 µM; in the data active = inhibition above about 38%;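 note: extracellular domain of Rv3671c used as enzyme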
RecA splice inh: Mtb RecA intein splicing inhibitors, primary screen, biochemical, fluorescence, HTS | cell-free RecA intein splicing | 290,000 compounds, 0.75% hits | inhibition, % (no concentration beside the values); in the data active = inhibition above about 30%
GDH-TPI inh: GDH-TPI coupling enzyme inhibitors, primary screen, artefact control for M. tuberculosis FBA inhibitor project, biochemical, absorbance, full deck; AID 588335, 2011; GDH-TPI coupled enzyme counterscreen, NADH absorbance; inhibition, % at 4.8 µM; 360,000 compounds, 1.2% hits; in the data active = inhibition above about 30%
FBA Mtb inh: Mtb FBA enzyme inhibitors, primary screen, biochemical, fluorescence, strain H37Rv | Fructose-bisphosphate aldolase (Mycobacterium tuberculosis (strain ATCC 25618 / H37Rv)), … | purified M. tuberculosis FBA, fluorescence read-out | inhibition, % at 1 µM | 360,000 compounds, 2.3% hits; in the data active = inhibition above about 27%
Target sequence (P9WQA3 whole entry, looked up): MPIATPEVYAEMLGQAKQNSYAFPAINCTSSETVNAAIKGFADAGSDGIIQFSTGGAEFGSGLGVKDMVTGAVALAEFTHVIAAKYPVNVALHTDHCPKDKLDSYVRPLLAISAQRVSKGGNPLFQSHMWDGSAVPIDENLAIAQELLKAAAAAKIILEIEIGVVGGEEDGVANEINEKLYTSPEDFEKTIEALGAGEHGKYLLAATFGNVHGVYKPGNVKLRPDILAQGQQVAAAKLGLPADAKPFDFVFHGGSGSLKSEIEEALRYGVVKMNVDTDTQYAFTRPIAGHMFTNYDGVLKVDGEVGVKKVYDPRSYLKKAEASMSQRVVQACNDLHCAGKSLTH
Mtb UGM inh: M. tuberculosis UGM enzyme inhibitors, primary screen, biochemical, fluorescence polarization, single point; purified UGM, fluorescence polarization probe displacement; 320,000 compounds, 0.06% hits; inhibition, % at 10 µM; UDP-galactopyranose mutase (Mycobacterium tuberculosis (strain ATCC 25618 / H37Rv)), …; in the data active = inhibition above about 10%, passing the limit was not always enough
Each line names hits and unclear results; the compound was inactive in the other large screens.

Cc1ccc(C)c(S(=O)(=O)N2CCN(C(=O)CSC(=S)N3CCCC3)CC2)c1	none
CCN(CC)c1ccc2cc(S(=O)(=O)c3ccc(Cl)cc3)c(=O)oc2c1	Mtb UGM inh 19.9 (no result: RecA splice inh)
O=C(NCCCN1CCOCC1)c1sc2cc([N+](=O)[O-])ccc2c1Cl	FBA Mtb inh 53.9
CC1(CC(=O)N/N=C/c2ccc(-c3ccc(Cl)cc3)o2)OCCO1	GDH-TPI inh 54.6
CSc1nc2nc(Cl)c(Cl)nc2[nH]1	GDH-TPI inh 37, FBA Mtb inh active (no result: Mtb betalactam, Rv3671c protease, RecA splice inh, Mtb UGM inh)
Cc1ccc(C)c(NC(=O)CCN2CCCCC2)c1	none (no result: RecA splice inh)
O=C(O)CCN1C(=O)/C(=C/c2ccc(-c3nc4ccccc4s3)o2)SC1=S	none (no result: Mtb betalactam)
CCn1c(SCC(=O)c2c(N)n(C3CC3)c(=O)[nH]c2=O)nc2cc(S(N)(=O)=O)ccc21	none (no result: RecA splice inh)
N#Cc1nc(-c2ccc(F)cc2)oc1N1CCCC1	FBA Mtb inh 112.8
COc1ccc(/C=C(/C#N)C(=O)Nc2cccnc2)cc1OC	none
CCOC(=O)c1ccc2nc(NC(=O)c3cccs3)sc2c1	GDH-TPI inh 37.8
CCC(CO)Oc1cc(NCc2ccc(C(F)(F)F)cc2)c2ncn(C(C)C)c2c1 (stereo unspecified)	none (no result: RecA splice inh)
CCn1nc(C)c(CN2CCC(n3nccc3NC(=O)Cc3ccccc3)CC2)c1C	none
CC1CCN(C(=O)c2nc[nH]c2C(=O)N2CCC(C)CC2)CC1	none (no result: RecA splice inh)
COc1ccc(CCCc2nnc(SCC(=O)NN)o2)c(C)c1	none
CCCCCCSc1ccc(-c2nc3ccc(C)cn3c2NCc2ccccc2)cc1	none
O=C(Nc1cc2nn(-c3ccccc3)nc2cc1Cl)c1ccco1	GDH-TPI inh 38
Cn1cccc1C(=O)/C(C#N)=C/c1ccc(F)cc1	none
CCOP(=O)(OCC)c1nc(-c2ccc(Br)cc2)oc1N1CCCCC1	none
Cc1nc2c(C)cccn2c(=O)c1NC(=O)c1ccc(Br)o1	GDH-TPI inh 32.9
CN1c2ccccc2C(O)=C(C(=S)Nc2ccc(F)c(Cl)c2)S1(=O)=O	GDH-TPI inh 30.8
CC(=O)N1c2ccc(Cl)cc2C2OCCC2C1c1ccco1 (stereo unspecified)	none
Cc1cccc(C(=O)Nc2ccc(C(=O)N/N=C/c3ccc4c(c3)OCO4)cc2)c1	none
O=C(CSc1nc2ccc([N+](=O)[O-])cc2s1)c1ccc2ccccc2c1	none (no result: Mtb betalactam, Rv3671c protease, RecA splice inh, Mtb UGM inh)
O=C(N/N=C/c1ccc[nH]1)c1cc2ccccc2cc1O	GDH-TPI inh 37.0
CCOC(=O)C1(Cc2cccc(Cl)c2)CCCN(C(=O)CN2C(=O)CSC2=O)C1 (stereo unspecified)	none
CCC(C)Sc1cc(-c2nc3ccc(C)cn3c2NCc2ccccc2)ccc1OC (stereo unspecified)	FBA Mtb inh 64
Cc1cc(-c2ccccc2)nc2oc3c(c12)NC(=O)CN(c1ccccc1)C3=O	none
Cc1cc(=O)[nH]c(N/N=C/c2cc(C)n(-c3ccccc3)c2C)n1	GDH-TPI inh 43
CCCS(=O)(=O)NC(=O)C1(C)CCCN(C(=O)c2cc(OC)c(OC)c(OC)c2)C1 (stereo unspecified)	none (no result: Mtb betalactam, Rv3671c protease, RecA splice inh, Mtb UGM inh)
COc1ccc(CNc2nc3nc(C)cc(C)n3n2)cc1	none
COC(=O)c1ccccc1-c1ccc(/C=N/NC(=O)c2cc3ccccc3o2)o1	GDH-TPI inh 51.7
O=[N+]([O-])c1c(NCCCO)cc(Sc2nc3ccccc3s2)c2nonc12	none
CCOc1ccc(/C=C/c2nc(C#N)c(NCCCN(C)C)o2)cc1	GDH-TPI inh 36
Cc1ccc(C)c(N2CCN(C(=O)c3cc4ccccn4n3)CC2)c1	Mtb UGM inh 27
COC(=O)C(=N/Nc1ccccc1C(=O)OC)/C(C)=N/O	GDH-TPI inh 44.2
O=C(CCl)Nc1c2c(nn1-c1ccccc1)CSC2	RecA splice inh 34.9

Compound activity deposited in PubChem BioAssay by several laboratories.
